About 820 (0.83%) of roughly 99,000 compounds were called active. The entries come from a sample that favours actives as a whole. Values without a mark were called inactive.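 How the source made its calls: active means Z-score of -3 or lower, scaled per plate to the spread of control and sample wells; inactive means z-score above -3.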
The compounds below were run against Protein-tyrosine kinase 2-beta (Homo sapiens) (UniProt Q14289) (assay: Pyk2 FERM oligomerization blockers – Q293 cells, FERM NanoBiT luminescence, HTS, primary screen (AID 1347419;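 further: the deposit names both 25 µM and 10 µM; negative z-score means lost luminescence so less FERM oligomerization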)). Conditions: hits give low values.
Sequence of Protein-tyrosine kinase 2-beta (Homo sapiens) (Q14289 whole entry, looked up): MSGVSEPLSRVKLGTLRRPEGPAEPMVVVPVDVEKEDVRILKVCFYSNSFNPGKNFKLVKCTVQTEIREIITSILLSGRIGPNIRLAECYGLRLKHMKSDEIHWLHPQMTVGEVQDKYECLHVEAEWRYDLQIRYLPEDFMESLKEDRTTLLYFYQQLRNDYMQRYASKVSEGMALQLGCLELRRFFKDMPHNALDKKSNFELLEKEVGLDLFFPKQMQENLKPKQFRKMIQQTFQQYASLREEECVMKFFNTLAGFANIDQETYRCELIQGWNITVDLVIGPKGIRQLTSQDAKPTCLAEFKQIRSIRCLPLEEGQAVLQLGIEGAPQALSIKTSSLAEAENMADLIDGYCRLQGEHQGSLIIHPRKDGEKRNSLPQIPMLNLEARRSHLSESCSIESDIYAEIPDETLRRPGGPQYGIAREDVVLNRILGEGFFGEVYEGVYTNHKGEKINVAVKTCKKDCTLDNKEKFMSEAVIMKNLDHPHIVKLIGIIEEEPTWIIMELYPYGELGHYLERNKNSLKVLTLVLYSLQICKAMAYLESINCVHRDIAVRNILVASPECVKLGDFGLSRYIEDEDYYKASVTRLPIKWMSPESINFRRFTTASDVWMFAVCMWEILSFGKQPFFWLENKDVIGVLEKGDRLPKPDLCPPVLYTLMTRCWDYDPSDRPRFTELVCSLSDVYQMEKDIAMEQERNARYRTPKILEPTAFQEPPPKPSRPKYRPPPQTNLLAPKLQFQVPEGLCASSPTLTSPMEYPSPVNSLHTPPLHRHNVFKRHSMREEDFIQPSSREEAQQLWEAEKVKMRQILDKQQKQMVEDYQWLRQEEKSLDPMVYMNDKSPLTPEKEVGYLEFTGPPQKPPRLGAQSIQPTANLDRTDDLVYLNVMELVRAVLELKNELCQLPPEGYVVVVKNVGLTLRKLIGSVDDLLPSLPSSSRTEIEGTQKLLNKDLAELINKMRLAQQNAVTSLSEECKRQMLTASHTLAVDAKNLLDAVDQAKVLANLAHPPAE
Set-up: dose or concentration left out as unconfirmed
Compound `N#CC(C(N)=O)=C1CCC2(CC1)OCCCCO2` has a z-score of 0.83.
Work on `CC(C)OCCCNc1ncnc2c1[nH]c1ccc(F)cc12` yielded a z-score of -1.09.
With `Nc1ccc(-c2nnc(-c3ccc(-c4ccccc4)cc3)o2)cc1` the z-score was -3.38 (active).
With `COc1ccc2[nH]cc(/C=C(/C#N)S(=O)(=O)c3ccccc3)c2c1` the z-score was -3.31 (active).
For `Nc1nc(SCc2ccc([N+](=O)[O-])cc2)c2ncn(C3OC(CO)C(O)C3O)c2n1` (configuration not stated), the z-score was 1.34.
`CCOc1ccc(C(=O)Nc2cccc(SC)c2)cc1` gave a z-score of 0.21.
`Fc1ccc2[nH]c3c(N4CCSCC4)ncnc3c2c1` was tested, and the z-score was -3.08 (active).
`O=C(NC(=S)Nc1ccc(NC(=O)c2cccs2)cc1)c1ccc([N+](=O)[O-])cc1` was tested, and the z-score was 0.61.
For `COc1ccc2[nH]c3ccc(OC)cc3c2c1`, the z-score was -0.72.
`COc1ccc(/C=C/C(=O)Nc2ccc3c(c2)OCCO3)cc1OC` was tested, and the z-score was -0.25.
In the case of `O=C(NC(=S)NC1CCSC1=O)c1ccccc1F` (configuration not stated), the z-score is reported as 2.45.
With `CC(=O)CCC(=O)c1ccc2ccccc2c1` the z-score was 1.48.
`CC(C)(C)C1C/C(=C/c2ccco2)C(=O)/C(=C/c2ccco2)C1` (configuration not stated) showed a z-score of 0.6.
With `COc1ccc(C(=O)NNS(=O)(=O)c2ccc(C)cc2)cc1` the z-score was -0.21.
Compound `Cc1ccc(C(=O)Cc2nnc(C)s2)cc1` has a z-score of 0.12.
For `O=C(Nc1ccc2c(c1)OCCO2)c1ccc(Cl)c(S(=O)(=O)N2CCCCC2)c1`, the z-score was -3.16 (active).
In the case of `CC(C)CC(=O)NC(=S)Nc1cc(C(=O)O)ccc1Cl`, the z-score is reported as 0.14.
`CCOC(=O)c1cc(-c2nnc(-c3cc(OC)c(OC)c(OC)c3)o2)c(C)nc1C` showed a z-score of 0.08.
`COc1ccc(-c2cn(-c3ccc(OC)cc3)c(=S)[nH]2)cc1` showed a z-score of 0.64.
Work on `COc1ccc(OC)c(-n2cc3c(=O)n(C)c(=O)n(C)c3c2)c1` yielded a z-score of -0.75.
`c1ccc(-c2cc(-c3nnc4sc(-c5ccccn5)nn34)[nH]n2)cc1` was tested, and the z-score was -3.26 (active).
`COc1cccc2c1CCC(NC(C)=O)C2=O` (configuration not stated) was tested, and the z-score was 0.78.
`COc1ccc(C2CC(=O)Nc3sc(=N)c4c(N)c(C#N)c(N)nc4c32)cc1OC` (configuration not stated) showed a z-score of -1.89.
With `CCCCN(C)c1ccc([N+](=O)[O-])cc1` the z-score was -0.3.
Compound `COc1cc(C(=O)NC(=S)NCc2ccco2)cc(OC)c1OC` has a z-score of 0.39.
For `Cc1ccc(C(=O)C(=S)N2CCOCC2)cc1`, the z-score was -0.25.
Work on `Cc1cccc(-n2c(SCC(N)=O)nc3c(c2=O)C2(CCCCC2)Cc2ccccc2-3)c1` yielded a z-score of 1.27.

— PubChem BioAssay AID1347419 (Sanford-Burnham Center for Chemical Genomics, 2020)
